What all share (experiment): NCI-60 one-dose screen, 48 h (100 = growth as untreated, 0 = no growth, -100 = all killed)
In experiment [1] the test system is T-47D breast.
For experiment [2], the system named is BT-549 breast.
The subject of experiment [3] is MDA-MB-435 melanoma.
In experiment [4] the test system is SW-620 colon.
The test system of experiment [5] is MCF7 breast.
The test system of experiment [6] is HCT-116 colon.
Experiment [7] relates to HCC-2998 colon.
For experiment [8], the system named is KM12 colon.

From PubChem BioAssay (NCI) come the findings set out here.

Several values for one entry are separate records, joined by “and”; a condition that tells them apart may be missing. Identical values can stand only once. Compounds without any hit were thinned out: in the full panel of roughly 83,000, 20% have a hit.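 The endpoint reported here, percent growth, reads 100 for growth as untreated, 0 for no net growth and -100 for all cells dead.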 Activity calls are given as the source filed them. The calls were made as follows: active = growth percent below 10; inactive = the rest.

On to `COc1ccc(/C(C)=C(\c2ccc(OCCN3CCCCCC3)cc2)c2ccc(OC(=O)C3CCCCC3)cc2)cc1`, for which the growth in experiment [1] (10 µM unless noted) is -57% (active); in experiment [2] (10 µM unless noted), -78.2% (active); in experiment [3] (10 µM unless noted) it was -77.1% (active); in experiment [4] (10 µM unless noted), -49.8% (active); in experiment [5] (10 µM unless noted) it was -23.6% (active); in experiment [6] (10 µM unless noted), -63.9% (active). Moreover, the growth in experiment [7] (10 µM unless noted) was -79% (active); in experiment [8] (10 µM unless noted), -54.1% (active).
Turning to `COc1ccc(-c2[nH]c3ccccc3c2-c2ccc(OC)cc2)cc1`, the growth was 41.1% (inactive) in experiment [1] (10 µM unless noted); 90.9% (inactive) in experiment [2] (10 µM unless noted); -33.1% (active) in experiment [3] (10 µM unless noted); 37.1% (inactive) in experiment [4] (10 µM unless noted); 16.2% (inactive) in experiment [5] (10 µM unless noted); 24.4% (inactive) in experiment [6] (10 µM unless noted). Further, the growth in experiment [7] (10 µM unless noted) was 32.3% (inactive); in experiment [8] (10 µM unless noted), 16.6% (inactive).
For `c1cc(NCCCCN2CCOCC2)c2ccc3c(ccc4c(NCCN5CCOCC5)ccnc43)c2n1`, the growth is 94.9% (inactive) in experiment [1] (10 µM unless noted); 103% (inactive) in experiment [2] (10 µM unless noted); 98.5% (inactive) in experiment [3] (10 µM unless noted); -16.5% (active) in experiment [4] (10 µM unless noted); 58.5% (inactive) in experiment [5] (10 µM unless noted); 48.4% (inactive) in experiment [6] (10 µM unless noted). In addition, the figures for the growth in experiment [7] (10 µM unless noted) and in experiment [8] (10 µM unless noted) were 87.8% (inactive) and 92.1% (inactive), respectively.
On to `COc1ccc(C(=O)/C=C/c2ccc(OCc3cccc(C(F)(F)F)c3)c(OC)c2)cc1OC`, for which the growth in experiment [1] (10 µM) was 54.2% (inactive); in experiment [1] (100 µM) it was 11.3% (inactive); in experiment [2] (10 µM), 95.2% (inactive); in experiment [2] (100 µM) it was -41.3% (active); in experiment [3] (10 µM), 86.3% (inactive); in experiment [3] (100 µM), 12% (inactive). Also, the growth was 59.1% (inactive) in experiment [4] (10 µM); 6.75% (active) in experiment [4] (100 µM); 40% (inactive) in experiment [5] (10 µM); 6.42% (active) in experiment [5] (100 µM); 52.3% (inactive) in experiment [6] (10 µM); 3.91% (active) in experiment [6] (100 µM). Besides, the growth in experiment [7] (10 µM) is 105% (inactive); in experiment [7] (100 µM) it was 10.8% (inactive); in experiment [8] (10 µM), 72.5% (inactive); in experiment [8] (100 µM) it was 12.4% (inactive).
Consider `CCc1c2c(nc3ccc(OCc4ccc(B5OC(C)(C)C(C)(C)O5)cc4)cc13)-c1cc3c(c(=O)n1C2)COC(=O)[C@]3(O)CC`, for which the growth in experiment [1] (10 µM unless noted) was 0.841% (active); in experiment [2] (10 µM unless noted), 28.8% (inactive); in experiment [3] (10 µM unless noted), 9.46% (active); in experiment [4] (10 µM unless noted) it was 15.6% (inactive); in experiment [5] (10 µM unless noted) it was 2.53% (active); in experiment [6] (10 µM unless noted), 2.03% (active). For the same compound, the growth in experiment [7] (10 µM unless noted) is 26.7% (inactive); in experiment [8] (10 µM unless noted), 0.421% (active).
Take `CCNC(=O)Nc1ncccc1OCc1ccc(F)cc1`: the growth in experiment [1] (10 µM unless noted) was 90.3% (inactive); in experiment [2] (10 µM unless noted), 114% (inactive); in experiment [3] (10 µM unless noted), 101% (inactive); in experiment [4] (10 µM unless noted), 104% (inactive); in experiment [5] (10 µM unless noted) it was 84% (inactive); in experiment [6] (10 µM unless noted), 97.9% (inactive). Also, the figures for the growth in experiment [7] (10 µM unless noted) and in experiment [8] (10 µM unless noted) were 91.2% (inactive) and 88.1% (inactive), respectively.
As for `CC(=O)/C=C/c1ccc(N(C)Cc2ccc(C(C)(C)C)cc2)cc1`, the growth was 62.5% (inactive) in experiment [1] (10 µM); -53.9% (active) in experiment [1] (100 µM); 101% (inactive) in experiment [2] (10 µM); -90.8% (active) in experiment [2] (100 µM); 88.5% (inactive) in experiment [3] (10 µM); -54.3% (active) in experiment [3] (100 µM). In addition, the growth in experiment [4] (10 µM) was 88.5% (inactive); in experiment [4] (100 µM), -53.5% (active); in experiment [5] (10 µM), 80.3% (inactive); in experiment [5] (100 µM), -22.6% (active); in experiment [6] (10 µM) it was 79.9% (inactive); in experiment [6] (100 µM) it was -66.2% (active). For the same compound, the growth in experiment [7] (10 µM) is 99.6% (inactive); in experiment [7] (100 µM), -41.2% (active); in experiment [8] (10 µM), 95.5% (inactive); in experiment [8] (100 µM), -45.7% (active).
On to `Cc1cc2nc(C(Cl)Cl)nc(-c3ccc(Cl)cc3)n2n1`, for which the growth in experiment [1] (10 µM unless noted) is 27.4% (inactive); in experiment [2] (10 µM unless noted) it was 52.5% (inactive); in experiment [3] (10 µM unless noted) it was -25.2% (active); in experiment [4] (10 µM unless noted), -36.6% (active); in experiment [5] (10 µM unless noted), 2.98% (active); in experiment [6] (10 µM unless noted), -2.01% (active). Also, the results for the growth in experiment [7] (10 µM unless noted) and in experiment [8] (10 µM unless noted) were -77% (active) and -27.2% (active), respectively.
As to `CN(C)c1ccc2nc3ccc(=O)cc-3sc2c1`, the growth in experiment [1] (10 µM unless noted) was 28% (inactive) and 38.8% (inactive); in experiment [2] (10 µM unless noted) it was 52.5% (inactive) and 47.1% (inactive); in experiment [3] (10 µM unless noted), 40.7% (inactive) and -65.2% (active); in experiment [4] (10 µM unless noted), 31.9% (inactive) and 47.4% (inactive); in experiment [5] (10 µM unless noted) it was -1.53% (active) and 1.73% (active); in experiment [6] (10 µM unless noted) it was 2.57% (active) and 9.4% (active). Moreover, the growth was 18.1% (inactive) and 39.7% (inactive) in experiment [7] (10 µM unless noted); 30.4% (inactive) and 32.8% (inactive) in experiment [8] (10 µM unless noted).
Consider `C=C(C)[C@@H]1CC[C@]2(C)[C@H](CC(=O)N[C@H]3[C@@H]4C[C@](C)(C(=O)OC)CC[C@]4(C)CC[C@]32C)[C@@]1(C)CCC#N`, for which the growth was 63.6% (inactive) in experiment [1] (10 µM unless noted); 72.1% (inactive) in experiment [2] (10 µM unless noted); 87.8% (inactive) in experiment [3] (10 µM unless noted); 93% (inactive) in experiment [4] (10 µM unless noted); 73.8% (inactive) in experiment [5] (10 µM unless noted); 72.2% (inactive) in experiment [6] (10 µM unless noted). For the same compound, the growth was 100% (inactive) in experiment [7] (10 µM unless noted) and 79.6% (inactive) in experiment [8] (10 µM unless noted).
`COc1ccc2c(c1)CC[C@@H]1[C@@H]2CC[C@]2(C)C3C(=CCC4C(=O)N(c5ccccc5)C(=O)C43)C[C@@H]12` (stereo not given in full): the growth in experiment [1] (10 µM unless noted) was 99.6% (inactive); in experiment [2] (10 µM unless noted), 110% (inactive); in experiment [3] (10 µM unless noted), 86.4% (inactive); in experiment [4] (10 µM unless noted), 90.6% (inactive); in experiment [5] (10 µM unless noted), 111% (inactive); in experiment [6] (10 µM unless noted), 66.9% (inactive). Also, the growth in experiment [7] (10 µM unless noted) and in experiment [8] (10 µM unless noted) was 93.6% (inactive) each time.
Take `COc1ccc2c(O)c(/C=C3\N=Nc4nc(C)ccc43)oc2c1CC1CCNCC1`: the growth in experiment [1] (10 µM unless noted) is 89.5% (inactive); in experiment [2] (10 µM unless noted), 60.4% (inactive); in experiment [3] (10 µM unless noted) it was 42.7% (inactive); in experiment [4] (10 µM unless noted) it was 38.9% (inactive); in experiment [5] (10 µM unless noted), 67.3% (inactive); in experiment [6] (10 µM unless noted), 35.3% (inactive). For the same compound, the values for the growth in experiment [7] (10 µM unless noted) and in experiment [8] (10 µM unless noted) were 78.1% (inactive) and 38.2% (inactive), respectively.
In the case of `COc1ccc(-c2nc(Cl)c3c(C)nn(-c4ccc(F)cc4)c3n2)cc1`, the growth was 102% (inactive) in experiment [1] (10 µM unless noted); 123% (inactive) in experiment [2] (10 µM unless noted); 112% (inactive) in experiment [3] (10 µM unless noted); 103% (inactive) in experiment [4] (10 µM unless noted); 105% (inactive) in experiment [5] (10 µM unless noted); 96.5% (inactive) in experiment [6] (10 µM unless noted). In addition, the growth in experiment [7] (10 µM unless noted) is 103% (inactive); in experiment [8] (10 µM unless noted) it was 104% (inactive).
